Measured values: the antibiotic and cytotoxicity screens of Wong et al. (2023)
The whole screen tested about 39,000 compounds, of which about 1,500 (3.8%) were called active. The sample holds actives, similar compounds and a random draw of the others, so the mix is not that of the screen.

tested on: HSkMC (human skeletal muscle cells); assay: cytotoxicity call (relative viability < 0.9); conditions: 10 µM

SMILES	cytotoxicity call
O=C(O)c1ccc(C(=O)O)nc1	inactive
COc1ccc(S(=O)(=O)N(C)C[C@@H]2OCCCC[C@H](C)Oc3ccc(NC(=O)CCC(F)(F)F)cc3C(=O)N([C@H](C)CO)C[C@H]2C)cc1	inactive
COc1ccc([Si](C)(C)[C@H]2[C@H](CCn3cc([C@H](O)c4ccccc4)nn3)O[C@@]3(C(=O)N(C)c4c(Br)cc(C)cc43)[C@@H]2C)cc1	inactive
C[C@@H]1CN([C@H](C)CO)C(=O)Cc2cc(NC(=O)Nc3ccc4c(c3)OCO4)ccc2O[C@@H]1CN(C)Cc1ccc(C(F)(F)F)cc1	active
C[C@H](CO)N1C[C@H](C)[C@@H](CN(C)Cc2ccc(C(F)(F)F)cc2)Oc2ccc(NC(=O)CCC(F)(F)F)cc2C1=O	inactive
O=C1OC2(c3ccccc31)c1cc(I)c(O)c(I)c1Oc1c2cc(I)c(O)c1I	active
Cc1ccc(S(=O)(=O)N(C)C[C@H]2Oc3ccc(NC(=O)Nc4ccc(C(F)(F)F)cc4)cc3C(=O)N([C@@H](C)CO)C[C@@H]2C)cc1	inactive
COc1ccc(NC(=O)N(C)C[C@H]2Oc3ccc(NC(=O)Nc4ccc(C(F)(F)F)cc4)cc3C(=O)N([C@@H](C)CO)C[C@@H]2C)cc1	inactive
C[C@H]1CN([C@@H](C)CO)C(=O)c2cccc(NS(=O)(=O)c3cccs3)c2O[C@H]1CN(C)S(=O)(=O)c1ccc(F)cc1	inactive
c1cnc(-c2cc[nH]n2)cn1	inactive
COc1ccccc1C(=O)Nc1ccc2c(c1)C(=O)N(C)[C@@H]1CC[C@@H](CC(=O)NCc3ccc(Cl)c(Cl)c3)O[C@H]1CO2	active
O=C(C[C@@H]1CC[C@@H]2[C@H](COC[C@@H](O)CN2C(=O)c2cnccn2)O1)N1CCN(c2ccccc2)CC1	inactive
Cc1cc(O[C@@H](CCC(F)(F)F)c2ccc(C(=O)NCCC(=O)O)cc2)cc(C)c1-c1ccc(C(C)(C)C)cc1	active
COCC#Cc1ccc2c(c1)O[C@H](CN(C)S(=O)(=O)c1ccc(F)cc1)[C@@H](C)CN([C@@H](C)CO)S2(=O)=O	inactive
C[C@H](CO)N1C[C@H](C)[C@@H](CN(C)Cc2ccc(Oc3ccccc3)cc2)Oc2ccc(NS(=O)(=O)c3ccc(F)cc3)cc2CC1=O	inactive
C[C@H]1CN([C@@H](C)CO)C(=O)c2cc(NC(=O)CCCN(C)C)ccc2O[C@@H]1CN(C)Cc1ccc(Oc2ccccc2)cc1	inactive
c1ccc(CCN2CCNCC2)nc1	inactive
C[C@H]1CN([C@@H](C)CO)C(=O)c2ccccc2-c2ccccc2CO[C@H]1CN(C)Cc1ccc(Oc2ccccc2)cc1	inactive
CCC(=O)Nc1ccc2c(c1)OC[C@@H](C)N(C(=O)CN1CCOCC1)C[C@H](C)[C@H](OC)CN(C)C2=O	inactive
C[C@@H]1CN([C@@H](C)CO)C(=O)c2cccc(NC(=O)CCCCCC(=O)Nc3ccccc3N)c2O[C@@H]1CN(C)Cc1ccc(Cl)c(Cl)c1	inactive
O=C(C[C@@H]1C[C@H]2c3cc(NS(=O)(=O)c4ccc(F)cc4)ccc3O[C@H]2[C@H](CO)O1)NCCN1CCCCC1	inactive
CCOC(=O)/C=C/C(=O)N1CCC=CC1=O	active
C[C@@H]1CN([C@H](C)CO)C(=O)Cc2cc(NC(=O)Nc3cccc4ccccc34)ccc2O[C@H]1CN(C)Cc1ccc(-c2ccccc2)cc1	inactive

SMILES	cytotoxicity call
COc1ccc(S(=O)(=O)N(C)C[C@H]2Oc3ccc(NC(=O)C4CC4)cc3CC(=O)N([C@H](C)CO)C[C@H]2C)cc1	inactive
O=C(C[C@@H]1C=C[C@@H](NC(=O)CN2CCOCC2)[C@@H](CO)O1)NCc1cccc(F)c1	inactive
COc1cccc(CNC(=O)c2cc3c(c(-c4cccc(-c5ccc(C#N)cc5)c4)n2)[C@@H](CCO)N([S@](=O)C(C)(C)C)C3)c1	active
C=CCC[C@H](Cc1ccc(F)cc1)C(=O)O[C@@H](CNC(=O)[C@@H](CC=C)CC(=O)N[C@H](CO)Cc1ccccc1)c1ccccc1	active
C[C@@H]1CN([C@@H](C)CO)C(=O)c2cccc(NC(=O)c3ccc(-c4nccs4)cc3)c2O[C@H]1CN(C)Cc1ccc(Oc2ccccc2)cc1	inactive
O=C(C[C@@H]1CC[C@@H]2[C@H](COC[C@@H](O)CN2S(=O)(=O)c2ccc(F)cc2)O1)NCc1ccc(Cl)c(Cl)c1	inactive
C[C@@H]1CN([C@H](C)CO)C(=O)Cc2cc(NC(=O)Nc3ccc(F)cc3)ccc2O[C@H]1CN(C)Cc1ccc(-c2ccccc2)cc1	active
C[C@H](CCC(=O)O)[C@H]1CC[C@H]2[C@@H]3CC=C4C[C@@H](O)CC[C@]4(C)[C@H]3CC[C@]12C [3beta-HYDROXYCHOL-5-ENIC ACID ]	inactive
COc1cc2nc(N3CCCN(Cc4ccccc4)CC3)nc(NC3CCN(Cc4ccccc4)CC3)c2cc1OC	inactive
Cc1noc(C)c1NC(=O)Nc1cccc2c1O[C@@H](CN(C)C(=O)NC(C)C)[C@H](C)CN([C@@H](C)CO)C2=O	inactive
COc1ccc(S(=O)(=O)Nc2ccc3c(c2)C(=O)N([C@@H](C)CO)C[C@@H](C)[C@@H](CN(C)Cc2ccc(Cl)c(Cl)c2)O3)cc1	active
COc1ccc(NC(=O)N(C)C[C@@H]2OCCCC[C@H](C)Oc3ccc(NS(=O)(=O)c4ccc(F)cc4)cc3C(=O)N([C@H](C)CO)C[C@H]2C)cc1	inactive
COc1ccc(C(=O)C=Cc2ccccc2)cc1	inactive
C[C@H](CO)N1C[C@H](C)[C@@H](CN(C)S(C)(=O)=O)Oc2ccc(NC(=O)Nc3ccc(F)cc3)cc2C1=O	inactive
COc1ccc(CN(C)C[C@H]2Oc3ccc(NC(=O)Nc4ccc(C(F)(F)F)cc4)cc3C(=O)N([C@@H](C)CO)C[C@@H]2C)cc1	active
O=C1[C@@H]2[C@@H](C(=O)N1CCO)[C@@H]1C=C[C@@H]2C1	inactive
C[C@@H]1CCCCO[C@@H](CN(C)Cc2ccc(C(F)(F)F)cc2)[C@H](C)CN([C@@H](C)CO)C(=O)c2cc(NC(=O)Nc3cccc4ccccc34)ccc2O1	inactive
NC(=O)c1ccc([N+](=O)[O-])cc1Cl	inactive
Cc1ccc(S(=O)(=O)N(C)C[C@H]2OCCCC[C@H](C)Oc3ccc(NC(=O)Nc4ccc(F)cc4)cc3C(=O)N([C@H](C)CO)C[C@@H]2C)cc1	inactive
C[C@@H]1CN([C@@H](C)CO)C(=O)Cc2cc(NC(=O)Nc3ccc(F)cc3)ccc2O[C@H]1CN(C)Cc1ccc(C(F)(F)F)cc1	inactive
C[C@@H]1CN([C@@H](C)CO)C(=O)Cc2cc(NC(=O)Nc3cccc4ccccc34)ccc2O[C@@H]1CN(C)Cc1ccc2c(c1)OCO2	inactive
COc1ccc(NC(=O)Nc2ccc3c(c2)C(=O)N([C@H](C)CO)C[C@@H](C)[C@H](CN(C)C(=O)Nc2cccc4ccccc24)O3)cc1	inactive
C[C@@H]1CN([C@@H](C)CO)C(=O)Cc2cc(NC(=O)Nc3ccc(C(F)(F)F)cc3)ccc2O[C@H]1CN(C)C(=O)Nc1ccc(C(F)(F)F)cc1	inactive

SMILES	cytotoxicity call
C[C@@H]1CN([C@H](C)CO)C(=O)Cc2cc(NS(=O)(=O)c3ccccc3)ccc2O[C@@H]1CN(C)Cc1ccc(-c2ccccc2)cc1	inactive
C[C@@H]1CN([C@H](C)CO)C(=O)c2cccc(NC(=O)c3ccc(-c4nccs4)cc3)c2O[C@@H]1CN(C)Cc1ccc2c(c1)OCO2	inactive
O=C(O)[C@H]1C[C@@H](CP(=O)(O)O)CCN1	inactive
C[C@@H]1CN([C@H](C)CO)C(=O)c2cc(NC(=O)Nc3ccccc3)ccc2O[C@H]1CN(C)C(=O)Nc1cccc2ccccc12	inactive
Cc1noc(C)c1NC(=O)Nc1ccc2c(c1)C(=O)N([C@@H](C)CO)C[C@@H](C)[C@@H](CN(C)C(=O)C1CCCCC1)OCCCC[C@H](C)O2	inactive
CCC(=O)OCC(=O)C1(OC(=O)CC)C(C)CC2C3CCC4=CC(=O)C=CC4(C)C3(Cl)C(O)CC21C (stereo not drawn)	inactive
O=C(NCCCN1CCOCC1)[C@H]1[C@H](CO)[C@H]2Cn3c(cccc3=O)[C@@H]1N2C(=O)C1CCCCC1	inactive
CON=C(C(=O)NC1C(=O)N2C(C(=O)OCOC(=O)C(C)(C)C)=C(C=Cc3scnc3C)CSC12)c1csc(N)n1 (stereo not drawn)	inactive
C[C@@H]1CN([C@@H](C)CO)C(=O)c2cc(NS(=O)(=O)c3ccc(F)cc3)ccc2O[C@@H](C)CCCCO[C@@H]1CN(C)C(=O)Nc1cccc2ccccc12	inactive
COC(=O)C1=CO[C@@H](O[C@@H]2O[C@H](CO)[C@@H](O)[C@H](O)[C@H]2O)[C@@H]2[C@@H](CO)C=C[C@H]12	inactive
C[C@@H]1CN([C@@H](C)CO)C(=O)c2cc(NS(=O)(=O)c3cccs3)ccc2O[C@@H]1CN(C)Cc1ccncc1	inactive
Cc1ccc(S(=O)(=O)N(C)C[C@H]2OCCCC[C@H](C)Oc3ccc(NC(=O)Nc4ccc(F)cc4)cc3C(=O)N([C@@H](C)CO)C[C@@H]2C)cc1	inactive
CCC1OC(=O)C(C)C(=O)C(C)C(OC2OC(C)CC(N(C)C)C2O)C(C)(OC)CC(C)C(=O)C(C)C2N(CCCCn3cnc(-c4cccnc4)c3)C(=O)OC12C (stereo not drawn)	inactive
COc1ccc(S(=O)(=O)Nc2ccc3c(c2)C(=O)N([C@@H](C)CO)C[C@@H](C)[C@H](CN(C)Cc2ccc(Cl)c(Cl)c2)OCCCC[C@@H](C)O3)cc1	active
CO/N=C1\C[C@]2(C[C@@H]3C[C@@H](C/C=C(\C)C[C@@H](C)/C=C/C=C4\CO[C@@H]5[C@H](O)C(C)=C[C@@H](C(=O)O3)[C@]45O)O2)O[C@H](/C(C)=C/C(C)C)[C@H]1C	active
COc1ccc(CN(C)C[C@H]2OCCCC[C@@H](C)Oc3ccc(NS(=O)(=O)c4ccc(OC)cc4)cc3C(=O)N([C@@H](C)CO)C[C@@H]2C)cc1	inactive
C[C@@H]1CN([C@@H](C)CO)C(=O)Cc2cc(NC(=O)Nc3ccc(F)cc3)ccc2O[C@H]1CN(C)CC1CCCCC1	inactive
C[C@H](CO)N1C[C@H](C)[C@@H](CN(C)CC2CC2)OCCCC[C@H](C)Oc2ccc(NC(=O)Cc3ccccc3)cc2C1=O	inactive
COc1ccc(S(=O)(=O)Nc2ccc3c(c2)C(=O)N([C@H](C)CO)C[C@@H](C)[C@H](CN(C)Cc2ccc(-c4ccccc4)cc2)O3)cc1	inactive
COc1cccc(NC(=O)N(C)C[C@@H]2OCc3ccccc3-c3c(n(C)c4ccccc34)C(=O)N([C@@H](C)CO)C[C@H]2C)c1	inactive
O=C1c2cccc(O)c2C(=O)c2c(O)cccc21	inactive
C[C@@H]1CN([C@@H](C)CO)C(=O)c2c(c3ccccc3n2C)-c2ccccc2CO[C@H]1CN(C)C(=O)[C@H](C)c1ccccc1	inactive
